# For some of these results: Results with a measured potency or affinity are listed apart.
# Columns and labels:
# [1] = biological target: T1, Methionyl-tRNA synthetase, putative (Leishmania donovani (strain BPK282A1)) (UniProt E9BF75); assay: Leishmania donovani Methionine tRNA synthetase (LdMetRS):v7. Dose response assay; format: functional; set-up: conc 80 nM, time 150 minutes
# T1 sequence (whole entry): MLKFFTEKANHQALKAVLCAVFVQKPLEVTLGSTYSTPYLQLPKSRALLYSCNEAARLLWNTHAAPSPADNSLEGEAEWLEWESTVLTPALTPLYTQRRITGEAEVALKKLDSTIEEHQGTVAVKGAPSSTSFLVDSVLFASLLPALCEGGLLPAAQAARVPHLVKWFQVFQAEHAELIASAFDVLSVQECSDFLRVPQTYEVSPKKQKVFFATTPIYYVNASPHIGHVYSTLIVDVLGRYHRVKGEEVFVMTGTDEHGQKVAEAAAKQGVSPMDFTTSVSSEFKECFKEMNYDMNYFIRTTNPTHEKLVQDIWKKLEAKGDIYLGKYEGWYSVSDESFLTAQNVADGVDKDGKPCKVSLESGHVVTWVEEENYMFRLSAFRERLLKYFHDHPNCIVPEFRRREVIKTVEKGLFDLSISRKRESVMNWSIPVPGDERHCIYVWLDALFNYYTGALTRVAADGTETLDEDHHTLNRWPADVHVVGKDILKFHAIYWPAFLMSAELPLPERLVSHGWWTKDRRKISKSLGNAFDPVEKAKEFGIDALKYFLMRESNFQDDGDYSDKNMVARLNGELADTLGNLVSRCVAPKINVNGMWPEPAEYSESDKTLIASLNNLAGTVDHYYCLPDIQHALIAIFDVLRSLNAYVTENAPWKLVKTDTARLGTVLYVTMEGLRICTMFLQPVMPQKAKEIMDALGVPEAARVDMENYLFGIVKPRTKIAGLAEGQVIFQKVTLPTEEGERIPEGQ
# [2] = biological target: Protein translocase subunit SecA (Escherichia coli (strain K12)) (UniProt P10408); assay: Assay to Identify E. coli SecA ATPase Inhibitors; format: functional; set-up: scale not given: direction of the effect not stated beside the values; details: 30 µM
# [3] = biological target: T2, Ubiquitin-activating enzyme e1, putative (Leishmania donovani (strain BPK282A1)) (UniProt E9BSI1); assay: Leishmania donovani Ubiquitin Activating Enzyme (LdE1); format: functional; set-up: scale not given: direction of the effect not stated beside the values; details: 30 µM
# T2 sequence (whole entry): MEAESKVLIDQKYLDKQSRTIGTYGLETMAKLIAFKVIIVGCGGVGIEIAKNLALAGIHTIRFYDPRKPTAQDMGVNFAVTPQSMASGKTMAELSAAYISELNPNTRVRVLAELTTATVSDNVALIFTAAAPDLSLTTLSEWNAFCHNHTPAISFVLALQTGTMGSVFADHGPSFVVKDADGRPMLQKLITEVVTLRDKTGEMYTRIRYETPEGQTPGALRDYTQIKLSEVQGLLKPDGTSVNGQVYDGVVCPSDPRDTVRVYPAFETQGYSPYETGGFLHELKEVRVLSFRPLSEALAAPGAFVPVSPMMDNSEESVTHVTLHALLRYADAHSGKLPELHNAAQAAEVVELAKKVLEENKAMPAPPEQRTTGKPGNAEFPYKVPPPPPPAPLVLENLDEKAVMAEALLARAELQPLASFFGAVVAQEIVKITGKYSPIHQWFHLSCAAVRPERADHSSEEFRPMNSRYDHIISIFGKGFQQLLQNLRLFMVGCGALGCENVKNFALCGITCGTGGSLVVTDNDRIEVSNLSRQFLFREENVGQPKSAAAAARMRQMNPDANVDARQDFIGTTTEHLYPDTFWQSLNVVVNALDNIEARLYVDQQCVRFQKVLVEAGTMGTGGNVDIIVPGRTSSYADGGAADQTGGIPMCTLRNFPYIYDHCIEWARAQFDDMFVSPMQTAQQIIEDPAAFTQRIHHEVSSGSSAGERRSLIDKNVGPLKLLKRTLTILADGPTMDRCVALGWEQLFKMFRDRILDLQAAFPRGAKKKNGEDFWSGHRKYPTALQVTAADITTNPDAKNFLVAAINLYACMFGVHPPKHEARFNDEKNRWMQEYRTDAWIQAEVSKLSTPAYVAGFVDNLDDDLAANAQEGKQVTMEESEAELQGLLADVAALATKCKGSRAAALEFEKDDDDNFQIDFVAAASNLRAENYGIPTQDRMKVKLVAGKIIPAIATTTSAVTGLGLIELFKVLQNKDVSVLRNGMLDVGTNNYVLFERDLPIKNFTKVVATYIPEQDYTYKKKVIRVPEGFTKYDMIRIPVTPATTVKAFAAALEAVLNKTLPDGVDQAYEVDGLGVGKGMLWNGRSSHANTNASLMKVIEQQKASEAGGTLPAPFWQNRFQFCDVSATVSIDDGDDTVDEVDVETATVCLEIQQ
# [4] = biological target: AMP-activated protein kinase, AMPK (Homo sapiens) (UniProt P54646+O43741+P54619+Q9UGJ0+Q9Y478+Q13131+Q9UGI9); assay: AMP-dependent Kinase enzyme assay. An in vitro enzyme assay that detects ADP turnover that is directly proportional to AMPK activity. This uses naive AMPK that is activated during the assay with MK-8722; format: functional; set-up: scale not given: direction of the effect not stated beside the values; details: 30 µM
# [5] = biological target: Sialic acid-binding Ig-like lectin 9 (Homo sapiens) (UniProt Q9Y336); assay: Hs-Siglec9 ALPHAscreen SOP 20170721; set-up: scale not given: direction of the effect not stated beside the values; details: 10 µM
# [6] = test system: Trypanosoma cruzi; assay: Trypanosoma cruzi phosphomannomutase and mannose-1-phosphate guanylyltransferase assay; format: functional; set-up: scale not given: direction of the effect not stated beside the values; details: 10 µM
# [7] = biological target: T3, Arginase-2, mitochondrial (Homo sapiens) (UniProt P78540); assay: in vitro enzyme assay to detect the production of urea directly proportional to the activity of Arginase II; format: functional; set-up: scale not given: in the data most compounds retested in dose-response had high values; details: 33.3 µM
# T3 sequence (whole entry): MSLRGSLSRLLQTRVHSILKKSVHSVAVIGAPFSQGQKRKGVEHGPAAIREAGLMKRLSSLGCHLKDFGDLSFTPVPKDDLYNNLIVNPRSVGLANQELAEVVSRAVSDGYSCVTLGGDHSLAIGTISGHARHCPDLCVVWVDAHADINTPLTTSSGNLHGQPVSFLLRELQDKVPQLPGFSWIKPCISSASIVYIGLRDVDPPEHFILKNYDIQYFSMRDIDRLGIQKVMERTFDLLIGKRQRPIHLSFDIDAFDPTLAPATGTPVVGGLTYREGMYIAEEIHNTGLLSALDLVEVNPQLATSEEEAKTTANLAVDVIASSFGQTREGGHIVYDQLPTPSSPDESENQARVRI
# [8] = biological target: T4, Proteasome subunit beta (Trypanosoma cruzi) (UniProt O96673); assay: Trypanosoma cruzi proteasome chymotrypsin-like activity (TcProtChymo) assay.; format: functional; set-up: scale not given: in the data most compounds retested in dose-response had high values; details: 9.37 µM
# T4 sequence (whole entry): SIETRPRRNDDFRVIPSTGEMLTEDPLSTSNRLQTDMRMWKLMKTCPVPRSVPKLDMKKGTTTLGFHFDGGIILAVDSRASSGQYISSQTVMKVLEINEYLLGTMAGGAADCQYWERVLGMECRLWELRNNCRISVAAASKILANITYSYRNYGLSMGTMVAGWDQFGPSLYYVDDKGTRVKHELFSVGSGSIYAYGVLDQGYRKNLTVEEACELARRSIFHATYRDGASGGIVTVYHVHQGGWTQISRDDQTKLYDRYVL
# [9] = organism: Homo sapiens; assay: To identify inhibition of the IFN signalling (Jak-Stat) pathway via expression of an eGFP reporter gene under the control of an IFN-stimulated response element (ISRE) containing MxA promoter.; format: functional; set-up: scale not given: direction of the effect not stated beside the values; details: 30 µM
# [10] = biological target: T5, Tyrosyl-tRNA synthetase, putative (Trypanosoma cruzi (strain CL Brener)) (UniProt Q4DSP6); assay: Trypanosoma cruzi tyrosyl tRNA synthetase (TcYRS) _High Tyrosine SOP; format: functional; set-up: scale not given: in the data most compounds retested in dose-response had high values; details: 30 µM
# T5 sequence (whole entry): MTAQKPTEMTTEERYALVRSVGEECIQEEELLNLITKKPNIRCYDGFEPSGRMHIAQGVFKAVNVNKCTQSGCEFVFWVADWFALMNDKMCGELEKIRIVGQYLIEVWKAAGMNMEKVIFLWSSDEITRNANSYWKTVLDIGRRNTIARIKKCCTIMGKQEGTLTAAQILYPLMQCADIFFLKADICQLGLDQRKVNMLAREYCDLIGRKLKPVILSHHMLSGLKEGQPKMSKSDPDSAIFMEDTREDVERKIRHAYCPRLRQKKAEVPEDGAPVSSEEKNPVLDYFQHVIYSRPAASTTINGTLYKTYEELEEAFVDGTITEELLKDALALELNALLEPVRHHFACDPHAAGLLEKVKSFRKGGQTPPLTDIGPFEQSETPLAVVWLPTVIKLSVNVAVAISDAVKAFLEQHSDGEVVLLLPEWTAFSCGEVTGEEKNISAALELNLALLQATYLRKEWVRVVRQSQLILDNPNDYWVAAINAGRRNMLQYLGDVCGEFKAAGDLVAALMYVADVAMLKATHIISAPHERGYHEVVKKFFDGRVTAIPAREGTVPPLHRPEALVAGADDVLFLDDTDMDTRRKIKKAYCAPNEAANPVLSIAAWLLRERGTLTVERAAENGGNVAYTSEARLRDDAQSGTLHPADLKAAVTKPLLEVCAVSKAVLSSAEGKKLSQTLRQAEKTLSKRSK
# [11] = biological target: T5, Tyrosyl-tRNA synthetase, putative (Trypanosoma cruzi (strain CL Brener)); assay: Trypanosoma cruzi tyrosyl tRNA synthetase (TcYRS) SOP; format: functional; set-up: scale not given: direction of the effect not stated beside the values; details: 30 µM
# [12] = biological target: Chromo domain-containing protein 1 (Saccharomyces cerevisiae (strain ATCC 204508 / S288c) (Baker's yeast)) (UniProt P32657); assay: ScCHD-1 Enzyme Inhibition Assay; format: functional; set-up: scale not given: in the data most compounds retested in dose-response had high values; details: 30 µM
# Chromo domain-containing protein 1 (Saccharomyces cerevisiae (strain ATCC 204508 / S288c) (Baker's yeast)), sequence (P32657 whole entry, the tested form may be a part): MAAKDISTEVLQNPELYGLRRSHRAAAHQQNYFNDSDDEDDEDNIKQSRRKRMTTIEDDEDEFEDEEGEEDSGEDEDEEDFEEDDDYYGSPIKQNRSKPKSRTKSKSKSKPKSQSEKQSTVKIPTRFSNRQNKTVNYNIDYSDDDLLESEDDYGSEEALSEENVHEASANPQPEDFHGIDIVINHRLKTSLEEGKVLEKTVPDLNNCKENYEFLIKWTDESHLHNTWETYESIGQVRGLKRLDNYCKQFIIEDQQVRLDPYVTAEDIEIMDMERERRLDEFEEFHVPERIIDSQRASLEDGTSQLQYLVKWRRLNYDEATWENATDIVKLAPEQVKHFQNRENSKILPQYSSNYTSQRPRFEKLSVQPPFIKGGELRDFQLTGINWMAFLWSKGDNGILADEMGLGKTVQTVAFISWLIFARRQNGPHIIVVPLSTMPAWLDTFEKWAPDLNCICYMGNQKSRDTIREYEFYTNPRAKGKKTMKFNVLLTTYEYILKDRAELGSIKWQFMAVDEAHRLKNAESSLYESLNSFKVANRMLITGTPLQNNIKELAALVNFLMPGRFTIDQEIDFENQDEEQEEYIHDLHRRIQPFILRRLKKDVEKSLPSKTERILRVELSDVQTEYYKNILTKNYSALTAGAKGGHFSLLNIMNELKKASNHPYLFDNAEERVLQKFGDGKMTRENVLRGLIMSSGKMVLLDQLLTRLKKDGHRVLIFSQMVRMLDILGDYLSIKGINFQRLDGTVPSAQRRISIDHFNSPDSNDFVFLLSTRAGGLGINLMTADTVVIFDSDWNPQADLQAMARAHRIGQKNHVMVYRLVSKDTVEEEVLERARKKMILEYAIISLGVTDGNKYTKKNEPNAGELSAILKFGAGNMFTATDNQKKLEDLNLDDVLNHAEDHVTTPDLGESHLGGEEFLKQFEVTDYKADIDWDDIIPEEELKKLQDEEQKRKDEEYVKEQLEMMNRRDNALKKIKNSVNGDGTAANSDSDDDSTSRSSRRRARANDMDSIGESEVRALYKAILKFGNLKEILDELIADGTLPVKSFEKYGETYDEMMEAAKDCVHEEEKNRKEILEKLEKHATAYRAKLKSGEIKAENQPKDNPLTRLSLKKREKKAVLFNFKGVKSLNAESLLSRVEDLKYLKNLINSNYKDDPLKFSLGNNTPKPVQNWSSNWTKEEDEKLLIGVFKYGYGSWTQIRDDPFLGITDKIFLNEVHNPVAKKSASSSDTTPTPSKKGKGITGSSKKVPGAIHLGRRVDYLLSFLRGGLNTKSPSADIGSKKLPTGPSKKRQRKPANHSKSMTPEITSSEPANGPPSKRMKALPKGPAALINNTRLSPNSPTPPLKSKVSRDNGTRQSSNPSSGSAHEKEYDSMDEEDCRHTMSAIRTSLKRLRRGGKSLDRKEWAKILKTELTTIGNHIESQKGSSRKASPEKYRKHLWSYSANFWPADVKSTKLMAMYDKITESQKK
# Protein translocase subunit SecA (Escherichia coli (strain K12)), sequence (P10408 whole entry): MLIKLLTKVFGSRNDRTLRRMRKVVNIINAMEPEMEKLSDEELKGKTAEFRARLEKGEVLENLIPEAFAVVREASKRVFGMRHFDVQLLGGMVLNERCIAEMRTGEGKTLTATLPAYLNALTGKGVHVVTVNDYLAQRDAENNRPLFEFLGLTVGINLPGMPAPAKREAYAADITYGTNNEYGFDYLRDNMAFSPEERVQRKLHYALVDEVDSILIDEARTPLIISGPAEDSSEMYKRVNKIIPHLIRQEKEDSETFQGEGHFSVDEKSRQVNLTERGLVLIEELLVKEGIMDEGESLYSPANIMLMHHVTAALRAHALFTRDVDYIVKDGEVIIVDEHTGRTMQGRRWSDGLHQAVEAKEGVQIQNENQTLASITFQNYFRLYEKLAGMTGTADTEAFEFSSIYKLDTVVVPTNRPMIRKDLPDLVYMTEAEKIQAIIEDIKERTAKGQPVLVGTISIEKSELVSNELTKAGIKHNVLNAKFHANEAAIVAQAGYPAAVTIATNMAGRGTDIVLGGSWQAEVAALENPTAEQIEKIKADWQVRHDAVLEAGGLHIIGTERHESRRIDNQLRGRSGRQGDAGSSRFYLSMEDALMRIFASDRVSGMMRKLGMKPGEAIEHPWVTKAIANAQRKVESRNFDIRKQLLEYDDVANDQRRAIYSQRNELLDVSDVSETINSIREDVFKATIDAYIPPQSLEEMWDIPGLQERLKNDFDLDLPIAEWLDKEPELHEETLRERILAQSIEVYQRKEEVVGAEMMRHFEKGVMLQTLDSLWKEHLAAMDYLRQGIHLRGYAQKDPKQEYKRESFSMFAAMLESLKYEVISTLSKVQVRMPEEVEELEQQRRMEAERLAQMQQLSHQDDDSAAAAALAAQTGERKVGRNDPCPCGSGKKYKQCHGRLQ
# Sialic acid-binding Ig-like lectin 9 (Homo sapiens), sequence (Q9Y336 whole entry): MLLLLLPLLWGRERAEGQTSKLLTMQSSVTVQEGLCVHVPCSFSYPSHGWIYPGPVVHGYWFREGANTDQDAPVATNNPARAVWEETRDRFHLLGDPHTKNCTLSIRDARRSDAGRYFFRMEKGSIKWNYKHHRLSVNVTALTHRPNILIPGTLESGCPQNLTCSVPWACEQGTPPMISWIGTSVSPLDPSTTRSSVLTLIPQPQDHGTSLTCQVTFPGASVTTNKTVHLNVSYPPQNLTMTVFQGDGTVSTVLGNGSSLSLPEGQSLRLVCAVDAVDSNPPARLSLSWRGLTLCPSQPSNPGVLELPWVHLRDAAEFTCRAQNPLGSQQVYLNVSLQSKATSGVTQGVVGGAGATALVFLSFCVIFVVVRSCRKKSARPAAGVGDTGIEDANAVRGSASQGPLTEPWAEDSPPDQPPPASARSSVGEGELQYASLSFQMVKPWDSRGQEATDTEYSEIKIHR
smiles,measurement,setting,value
CCN(CCN(C)C)c1nc(CCN)nc2sc(C)c(C)c12,PXC50,"[1]; BOTTOM 1.153434253, HILLSLOPE 1.801290913, MAX_EFFECT 65.59139785, TOP 100.0",4.17
same,PXC50,"[1]; BOTTOM 3.323089956, HILLSLOPE 2.865245269, MAX_EFFECT 53.13531353, TOP 100.0",4.01
same,PXC50,"[1]; BOTTOM 7.056148009, HILLSLOPE 0.845689164, MAX_EFFECT 65.90909091, TOP 100.0",4.25
same,PXC50,"[1]; BOTTOM 9.733141468, HILLSLOPE 1.108067768, MAX_EFFECT 69.89795918, TOP 94.34728341",4.35
same,PXC50,"[1]; BOTTOM -2.908093481, HILLSLOPE 0.556623138, MAX_EFFECT 55.79710145, TOP 100.0",4.03
CCc1ccc(-c2cc(C(F)(F)F)nc(N3CCC(N)CC3)n2)cc1,PXC50,"[1]; BOTTOM 0.706388919, HILLSLOPE 2.15610203, MAX_EFFECT 103.8387716, TOP 100.0",4.56
same,PXC50,"[1]; BOTTOM 1.827311561, HILLSLOPE 2.684909792, MAX_EFFECT 98.40510367, TOP 100.0",4.35
same,PXC50,"[1]; BOTTOM 4.066049008, HILLSLOPE 2.434171465, MAX_EFFECT 89.60138648, TOP 100.0",4.34
same,PXC50,"[1]; BOTTOM 4.927859372, HILLSLOPE 1.513560957, MAX_EFFECT 87.5, TOP 100.0",4.46
same,PXC50,"[1]; BOTTOM -3.243969643, HILLSLOPE 5.145586142, MAX_EFFECT 85.90604027, TOP 95.73252463",4.19
CS(=O)(=O)N1CCN(c2ccc3ccc(C(=O)NC4CC4)cn23)CC1,PXC50,"[1]; BOTTOM 0.676888483, HILLSLOPE 1.632295337, MAX_EFFECT 62.22222222, TOP 67.77025413",4.71
same,PXC50,"[1]; BOTTOM 0.960464126, HILLSLOPE 4.237364112, MAX_EFFECT 56.37583893, TOP 52.03393569",4.89
same,PXC50,"[1]; BOTTOM 1.708048652, HILLSLOPE 3.091987727, MAX_EFFECT 59.02777778, TOP 55.32905726",4.97
same,PXC50,"[1]; BOTTOM 3.037239637, HILLSLOPE 2.011804467, MAX_EFFECT 63.24110672, TOP 62.63598189",4.98
same,PXC50,"[1]; BOTTOM -1.02344126, HILLSLOPE 1.263595064, MAX_EFFECT 66.72443674, TOP 100.0",4.26
O=C(CC1=CCCCC1)NCCc1csc(N2CCCC2)n1,PXC50,"[1]; BOTTOM 3.701535951, HILLSLOPE 1.30756587, MAX_EFFECT 71.01449275, TOP 100.0",4.26
same,PXC50,"[1]; BOTTOM -1.141810122, HILLSLOPE 1.921557011, MAX_EFFECT 84.15841584, TOP 100.0",4.32
same,PXC50,[1]; MAX_EFFECT 3.162055336,< 4
same,PXC50,[1]; MAX_EFFECT 8.571428571,< 4
same,PXC50,[1]; MAX_EFFECT 50.53763441,< 4
same,Percent Effect,[2],-6.52%
same,Percent Effect,[3],-5.33%
same,Percent Effect,[4],-0.418%
same,Percent Effect,[5],8.91%
same,Percent Effect,[6],15.9%
same,Percent Effect,[7],-1.56%
same,Percent Effect,[8],25.3%
same,Percent Effect,[9],-20.2%
same,Percent Effect,[10],23.5%
same,Percent Effect,[11],8.64%
same,Percent Effect,[12],33%
